Only a selection was taken, and hits are over-represented in it overall.
TDP-43 rescue: rescues yeast from TDP-43 toxicity; yeast TDP-43 toxicity rescue, BacTiter-Glo growth, 24 h; Potency, µM (titrated, usually from 46.1 µM), hits mostly activators; hit rate 0.45% among 45,000; AID 1347073; active means well fitted activation curve with a large enough effect; further: nearly all actives have a fitted effect of over 55% in size
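TDP-43-expressing yeast, pregrown in raffinose, seeded at OD600 0.02 in galactose medium with compound for 24 hr at 30 deg C. Growth read by BacTiter-Glo luminescence, so rescue of toxicity appears as activation.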
Hits are given with their value; 0 = inactive.

SMILES | TDP-43 rescue
CCOC(=O)CNC(=O)N1CCc2cc(S(=O)(=O)N3CCC(C)CC3)ccc21 | 0
CC1=C(C(=O)N2CCN(c3ccc(Cl)cc3)CC2)C2(CCC(C)CC2)OC1=O (centres undefined) | 0
CC1Cc2ccccc2N1C(=O)COC(=O)Cn1nnc(-c2ccccc2)n1 (centres undefined) | 0
O=C(O)c1ccccc1C(=O)Nc1ccc(Oc2ccc3ccccc3c2)cc1 | 22µM
COC(=O)c1ccc(NC(=O)NC(C)c2c(-n3cccc3)sc(C)c2C)cc1 (centres undefined) | 0
CC1Cc2ccccc2N1C(=O)COC(=O)c1c2c(nc3ccccc13)CCCCC2 (centres undefined) | 14µM
O=C(c1cccc([N+](=O)[O-])c1)c1ccc2c(c1)OCCOCCOCCO2 | 0
CC(C)Oc1ccc(/C=N/NC(N)=S)cc1 | 13µM
COc1ccccc1OCC(=O)NCCSCc1ccccc1Cl | 0
O=C(/C=C/c1ccccc1)NCCSCc1ccccc1 | 0
COc1ccc(-c2nn3c(-c4ccccc4C)nnc3c3ccccc23)cc1 | 0
CCOC(=O)c1oc2c(c1C)-c1nn(Cc3ccccc3Cl)cc1CC2 | 0
O=C(COC(=O)c1n[nH]c2ccccc12)Nc1ccccc1F | 0
CCC1CCCCN1C(=O)Cn1c(=O)n(CCCCCC(=O)NCc2ccccc2Cl)c(=O)c2sccc21 (centres undefined) | 0
Cc1ccccc1Nc1nnc(SCC(=O)NCc2cccs2)s1 | 0
O=C(CN1CCc2ccccc21)NCc1ccccc1Cl | 13µM
CC(NS(=O)(=O)c1ccc2c(c1)OCCO2)c1ccccc1 (centres undefined) | 0
Cc1ccc(S(=O)(=O)Nc2cc3c(cc2C)n(C)c(=O)c(=O)n3C)c(C)c1 | 0
CCCSc1ncc(Cl)c(C(=O)Nc2nc3ccc(C)cc3s2)n1 | 0
CC(C)(C)c1ccc(OCC(=O)NNC(=S)NC(=O)c2ccccc2[N+](=O)[O-])c(Br)c1 | 11.2µM
O=C(Cc1cccc(F)c1)Nc1ccc2c(c1)CCC2 | 0
COc1cccc(C(=O)N(Cc2sccc2C)C2CCS(=O)(=O)C2)c1 (centres undefined) | 0
COc1ccc(-c2csc(NC(=S)NC(=O)c3cccs3)n2)cc1OC | 0
O=C(Oc1ccnc2cc(Cl)ccc12)N1CCCCCC1 | 3.2µM
Cc1ccc(-c2noc(-c3nnn(-c4ccc(Br)cc4F)c3C)n2)cc1 | 0
SMILES | TDP-43 rescue
Cc1cc(C)c(NC(=O)CCCN2C(=O)COc3ccc(C)cc32)c(C)c1 | 0
C/C(=N/NS(=O)(=O)c1ccc(C)cc1)[C@H]1C[C@@H]1c1ccccc1 | 0
N/C(=N\OC(=O)c1ccc(Cl)cc1[N+](=O)[O-])c1cccnc1 | 0
Cc1ccc2c(COC(=O)c3ccccc3Cl)cc(=O)oc2c1 | 0
Cc1cc(/C=N/NC(N)=S)c(O)c(/C=N/NC(N)=S)c1 | 0
Nc1c(-c2ccccc2)c(CN2CCOCC2)nn1-c1cccc([N+](=O)[O-])c1 | 0
COc1ccccc1NC(=O)c1ncn(-c2ccccc2)n1 | 0
Oc1ccc(N2CCN(c3ccnc4cc(Cl)ccc34)CC2)cc1 | 0
O=C(CN1CCN(Cc2ccccc2)CC1)NCc1ccccc1Cl | 0
COC(=O)c1cc2sc(C)cc2n1Cc1nc(-c2ccc(C)cc2)oc1C | 0
COc1cccc(NC(=O)COC(=O)CCSc2ccccc2)c1 | 0
Cc1onc(-c2ccccc2)c1C(=O)NC(=S)NNC(=O)c1ccco1 | 0
COc1ccccc1C(=O)Nc1ccc2nc(N3CCC(C)CC3)cc(C)c2c1 | 0
Cc1cccc(C2c3[nH]c4ccccc4c3CCN2C(=O)Cc2n[nH]c(C)n2)n1 (centres undefined) | 0
CCOc1ccc(S(=O)(=O)NCC2CCCO2)cc1NC(=O)c1ccccc1F (centres undefined) | 0
CC1CCN(C2CC(=O)N(c3ccccc3)C2=O)CC1 (centres undefined) | 0
CCCOc1ccc(CNC(=O)c2cc3oc4ccccc4c3n2C)cc1 | 0
Cc1cc(NCc2ccc(Cl)cc2)n2cnnc2n1 | 0
COc1cc2c(cc1OC)CN(C(=O)Nc1ccccc1)CC2 | 0
C[C@H](NC(=O)CCCn1nnc2ccccc2c1=O)C(=O)O | 0
O=C1NC(=S)S/C1=C\c1cc2ccccc2nc1N1CCCCC1 | 6.3µM
O=C(COC(=O)CCC(=O)c1ccc(Cl)cc1)NCc1ccc(F)cc1 | 0
Cc1cc(Cl)ccc1NC(=O)Cn1nc(C)c2c(C)n(-c3ccccc3)nc2c1=O | 0
Cc1ccc(C2CC(c3cccs3)=NN2C(=O)CCl)cc1 (centres undefined) | 13µM
CN1CCN(S(=O)(=O)c2ccc(NCc3ccc4c(c3)OCO4)nc2)CC1 | 0
SMILES | TDP-43 rescue
COc1cc(/C=C/C(=O)O)ccc1OS(=O)(=O)c1ccc(C)cc1 | 0
O=S(=O)(NCCc1csc(-c2ccccc2)n1)c1ccc2c(c1)OCCO2 | 18µM
CC1(C(=O)O)CCCN(C(=O)C2(c3ccc(Cl)cc3)CCCC2)C1 (centres undefined) | 14µM
CC(C)c1cccc(-c2csc(C(C)(O)c3ccccc3)n2)c1 (centres undefined) | 0
COc1ccc(C(=O)N2c3ccc(C)cc3C(C)(c3ccccc3)CC2(C)C)cc1 (centres undefined) | 0
CC(C)c1ccc(/C=C/C(=O)O)cc1 | 6.31µM
COc1ccc(-c2csc(NCc3ccco3)n2)cc1C | 17.8µM
CCCSc1ncc(Cl)c(C(=O)Nc2ccc(S(=O)(=O)N3CCCC(C)C3)cc2)n1 (centres undefined) | 0
CCCSc1ncc(Cl)c(C(=O)N2CCN(c3ccc(OC)cc3)CC2)n1 | 0
O=C(C1CCCN(S(=O)(=O)c2ccc(Cl)cc2)C1)N1CCCC1 (centres undefined) | 0
O=S(=O)(NCc1ccco1)c1ccc2ccccc2c1 | 11µM
COc1ccc(-c2nc3c4cnn(-c5ccccc5F)c4ncn3n2)cc1 | 0
NC(=S)N/N=C/c1ccc(C23CC4CC(CC(C4)C2)C3)cc1 | 7.94µM
COc1ccc(C(=O)c2oc3ccccc3c2NC(=O)COc2ccccc2)cc1 | 0
Cc1nc2ccc(S(=O)(=O)N(C)CC(=O)Nc3ccc(Br)c(C)c3)cc2s1 | 0
CCc1ccc2nc(NC(=O)CCCc3cccs3)sc2c1 | 0
COc1ccc(Cl)cc1S(=O)(=O)N1CCCC(C(=O)N2CCOCC2)C1 (centres undefined) | 0
CCCNS(=O)(=O)c1ccc(CCC(=O)Nc2ccc3c(c2)OCCO3)cc1 | 0
CC1(C)O[C@H]2[C@@H](O1)[C@@H](C(=O)Nc1cc(F)ccc1F)O[C@@H]1OC(C)(C)O[C@@H]12 | 0
CC(=O)N1CCN(c2ccc(NC(=O)c3cccc(Cl)c3)cc2)CC1 | 0
CC(=O)Nc1ccc(NC(=O)c2c(C)nn(Cc3ccccc3Cl)c2C)cc1 | 0
O=C(Nc1ccc2c(c1)CCC2)c1cccc(F)c1 | 15.8µM
O=C(NCC(c1ccco1)S(=O)(=O)c1cccs1)c1ccc(Cl)cc1 (centres undefined) | 0
[O-][n+]1cccc2c(Br)cc(Br)c(O)c21 | 7.9µM
COc1cccc(CNC(=O)CNS(=O)(=O)c2ccc3nc(C)sc3c2)c1 | 0
COc1ccc2c(Sc3ccccc3)c(C(=O)NCCCN3CCCCC3)[nH]c2c1 | 0
